Results from PubChem BioAssay.
Calls of active or inactive are those of the source.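 How the source made its calls, unless noted: active means inhibition at or above 50% at 10 µM; inactive means inhibition below 50%.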

Experiments:
[1] = inhibitors of TNFa-induced NFkB p65 translocation, primary screen, imaging, HUVEC, MLSMR starter and 10KST1 sets (AID 438;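 active means inhibition above 20% together with a positive visual image hit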;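 further: compound added about 3h40 before a 20 min TNFalpha stimulation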;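 on inhibition: signal is the nuclear over cytoplasmic p65 intensity ratio per well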); conditions: HUVEC TNFa-induced p65 nuclear translocation; cell count: measured here: nuclei count (cytotoxicity indicator), at 2.08 µM; inhibition: at 2 µM, stronger effect = higher value, 0% TNFa-plus-vehicle, 100% no-TNFa wells
[2] = reduction of polyQ htt aggregates in cells – imaging, exon1htt(103Q)mCFP cells, high-content imaging, primary screen (AID 483;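 active means visual image review flags a hit and inhibition of aggregation exceeds 20%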;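 further: compound exposure lasted 3 days before fixation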;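 on nuclei count: percent of the per-plate median nuclei count of sample wells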); conditions: exon1htt(103Q)mCFP cell line, aggregate imaging, at 2 µM; inhibition of aggregation: stronger effect = higher value; nuclei count: measured here: cell count, toxicity
[3] = endothelial E-selectin expression blockers – imaging, HUVEC, immunofluorescence, MLSMR starter and 10KST1 sets, primary screen (AID 487;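 active means visually confirmed hit in the image check and inhibition above 20%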;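 on inhibition: signal is fraction of cell area covered by stained E-selectin grains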;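 on nuclei count: 100% = median nuclei count of all wells on the same plate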); conditions: HUVEC TNFalpha-induced E-selectin immunofluorescence imaging, at 2 µM; inhibition: stronger effect = higher value; nuclei count: measured here: cell number, toxicity
[4] = biological target: Voltage-gated potassium channel subunit beta-2 (Rattus norvegicus) (UniProt P62483); assay: inhibitors of rat Kvbeta2 reductase activity – biochemical, NADPH fluorescence, primary screen (AID 622;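 active means fluorescence slope higher than the sample average by over 3 SD, cut at about -0.22 in these data, passing the limit was not always enough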;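 further: slope of raw intensity against log time taken from 70 to 1610 s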); conditions: recombinant KvBeta, 4-cyanobenzaldehyde reduction, at 10 µM, stronger effect = higher value
Sequence of Voltage-gated potassium channel subunit beta-2 (Rattus norvegicus) (P62483 whole entry, looked up): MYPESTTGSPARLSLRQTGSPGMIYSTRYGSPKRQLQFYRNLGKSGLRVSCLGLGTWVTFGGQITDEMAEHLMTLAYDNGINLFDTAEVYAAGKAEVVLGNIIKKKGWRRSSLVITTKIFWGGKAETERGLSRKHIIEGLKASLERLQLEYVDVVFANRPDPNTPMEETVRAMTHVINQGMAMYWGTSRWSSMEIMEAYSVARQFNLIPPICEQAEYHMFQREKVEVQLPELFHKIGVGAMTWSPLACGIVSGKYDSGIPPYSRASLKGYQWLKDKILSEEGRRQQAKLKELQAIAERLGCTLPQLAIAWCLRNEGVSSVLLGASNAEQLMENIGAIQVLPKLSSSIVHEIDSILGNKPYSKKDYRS

[5] = biological target: Voltage-gated potassium channel subunit beta-2 (Rattus norvegicus) (UniProt P62483); assay: enhancers of rat Kvbeta2 NADPH turnover – biochemical, NADPH fluorescence, primary screen (AID 623;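 active means NADPH fluorescence slope more negative than the mean of all samples by about 3 SD, 99.7% confidence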;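 further: fluorescence intensity change per second fitted from 20 to 320 s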); conditions: Recombinant KvBeta, NADPH fluorescence decrease slope, 10 min; at 10 µM; stronger effect = lower value
[6] = biological target: Alpha-2C adrenergic receptor (Homo sapiens) (UniProt P18825); assay: compounds altering alpha2C-coupled GIRK flux – cell-based, HEK293 alpha2C/GIRK1/2, thallium flux, primary screen (AID 624;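 active means fluorescence slope after compound addition differing from the mean of all screened samples at 99.7% confidence, in either direction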;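 further: slope of fluorescence ratio to pre-addition baseline per second over 15 to 24 s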); conditions: thallium flux BTC fluorescence, at 10 µM, actives lie on both sides
Sequence of Alpha-2C adrenergic receptor (Homo sapiens) (P18825 whole entry, looked up): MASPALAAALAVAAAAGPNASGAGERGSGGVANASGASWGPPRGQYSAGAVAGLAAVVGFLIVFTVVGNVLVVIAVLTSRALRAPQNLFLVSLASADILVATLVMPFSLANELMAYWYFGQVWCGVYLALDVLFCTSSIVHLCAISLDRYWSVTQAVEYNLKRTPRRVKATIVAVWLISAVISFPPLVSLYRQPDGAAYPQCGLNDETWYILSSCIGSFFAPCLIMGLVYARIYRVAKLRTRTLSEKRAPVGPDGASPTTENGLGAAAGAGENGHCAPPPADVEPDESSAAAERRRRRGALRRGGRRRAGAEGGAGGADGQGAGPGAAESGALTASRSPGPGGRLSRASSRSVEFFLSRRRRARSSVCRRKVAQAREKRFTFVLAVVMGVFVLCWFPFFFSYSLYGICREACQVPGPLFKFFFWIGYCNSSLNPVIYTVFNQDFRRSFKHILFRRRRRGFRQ

[7] = blockers of RIG-like receptor reporter activation – cell-based, Sendai virus stimulus, luciferase, 10K MLSCN set, TLR/RLR signaling modifier project, primary screen (AID 602276); conditions: HEK293 RL24 IRF3 luciferase reporter, at 10 µM, stronger effect = higher value;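 further: firefly luciferase from ISG56 promoter only with Renilla not read in this screen; 0% = Sendai virus plus DMSO and 100% = medium plus DMSO without virus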
[8] = TLR3 IRF3 reporter activation blockers – cell-based, poly I:C stimulus, luciferase, 10K MLSCN set, primary screen (AID 602277;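 active means inhibition of the reporter signal at or above 50%; inactive means inhibition below 50%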); conditions: HEK293-TLR3 RL24 IRF3 luciferase reporter, at 10 µM, stronger effect = higher value

SMILES | cell count [1] | inhibition [1] | inhibition of aggregation [2] | nuclei count [2] [%] | inhibition [3] | nuclei count [3] [%] | fluorescence slope [4] | NADPH fluorescence slope [5] | slope [6] | inhibition [7] | inhibition [8]
COc1ccccc1-c1nnc(SCC(=O)NC2CCCCC2)o1 | 490 | -7.8% (inactive) | -6.8% (inactive) | 76 | -86% (inactive) | 104 | -0.56 (inactive) | 5e-05 (inactive) | 0.00636 (inactive) | -1.61% (inactive) | 30.3% (inactive)
O=C(c1cnccn1)N(c1ccccc1)C1(C(=O)NC2CCCC2)CCCCC1 | 630 | -15.7% (inactive) | 4.8% (inactive) | 96.4 | -31.9% (inactive) | 116 | -0.518 (inactive) | -5.8e-05 (inactive) | 0.00495 (inactive) | 6.65% (inactive) | 16.5% (inactive)
COc1ccc(-n2c(=O)[nH]cc(C(=O)Nc3ccc(NC(C)=O)cc3)c2=O)cc1 | 233 | 7% (inactive) | 22.1% (inactive) | 49.8 | 30.3% (inactive) | 85.4 | -0.629 (inactive) | 9.9e-06 (inactive) | 0.0073 (inactive) | 9.68% (inactive) | 24.1% (inactive)
CCCOc1ccc(C2C(C(=O)OC)=CN(CCOC)C=C2C(=O)OC)cc1 | 356 | -11.3% (inactive) | -4.7% (inactive) | 116 | -128% (inactive) | 111 | -0.251 (inactive) | 1.3e-05 (inactive) | 0.00618 (inactive) | 15.3% (inactive) | 27.8% (inactive)
O=C(c1ccc(S(=O)(=O)N2CCOCC2)cc1)N(c1ccc(F)cc1)C1C=CS(=O)(=O)C1 (stereo unspecified) | 774 | -19.7% (inactive) | 30.2% (inactive) | 111 | -74.8% (inactive) | 107 | -0.288 (inactive) | 1.6e-05 (inactive) | 0.0046 (inactive) | 3.76% (inactive) | 13.3% (inactive)
CCCSc1nc2c(cnn2-c2ccc(Cl)cc2)c(=O)[nH]1 | 213 | -1.3% (inactive) | -9.2% (inactive) | 108 | -40.2% (inactive) | 122 | -0.609 (inactive) | -1.8e-05 (inactive) | 0.011 (inactive) | 16% (inactive) | 14.5% (inactive)
Cc1cc(C)c(C(=O)CSc2nnc(-c3ccccc3Br)o2)cc1C | 433 | 2.9% (inactive) | -0.1% (inactive) | 97.3 | -64.9% (inactive) | 124 | -0.397 (inactive) | -2.6e-05 (inactive) | 0.00604 (inactive) | 9.09% (inactive) | 3.14% (inactive)
CC(C)(C)n1ncc2c(=O)n(CC(=O)NCc3ccc(F)cc3)cnc21 | 403 | 9.3% (inactive) | 14.9% (inactive) | 95.8 | 18.8% (inactive) | 91.1 | -0.367 (inactive) | -5.3e-05 (inactive) | 0.00547 (inactive) | -15.8% (inactive) | -46.6% (inactive)
CCOc1nc(OCC)nc(N2CCC(C)CC2)n1 | 499 | 9.1% (inactive) | 5.9% (inactive) | 106 | -118% (inactive) | 138 | -0.242 (inactive) | -3.2e-05 (inactive) | 0.005 (inactive) | 16.6% (inactive) | 20.5% (inactive)
O=C(c1ccco1)N1CCN(C(=O)c2sccc2-c2ccccc2)CC1 | 310 | 20.7% (inactive) | 7.1% (inactive) | 90 | -74.7% (inactive) | 115 | -0.581 (inactive) | 2.3e-06 (inactive) | 0.0052 (inactive) | -5.94% (inactive) | 4.34% (inactive)
CCn1c(=O)c(C(=O)NCCc2ccccc2)c(O)c2ccccc21 | 724 | -0.3% (inactive) | -18.1% (inactive) | 96.4 | -9.2% (inactive) | 104 | -0.302 (inactive) | -2.8e-06 (inactive) | 0.0106 (inactive) | 18.3% (inactive) | 12.5% (inactive)
CC1CCCCC1NC(=O)Cn1nnc(-c2ccc(Cl)cc2)n1 (stereo unspecified) | 447 | 1.9% (inactive) | -8.6% (inactive) | 92.4 | -27.6% (inactive) | 99.4 | -0.578 (inactive) | -2.2e-05 (inactive) | 0.00728 (inactive) | -4.91% (inactive) | -12% (inactive)
CC1=C(C(=O)Nc2ccccc2)C(c2ccco2)C(C#N)=C(SCC(=O)Nc2cccc(C)c2C)N1 (stereo unspecified) | 625 | 15.7% (inactive) | 16% (inactive) | 89.5 | -16.6% (inactive) | 129 | -0.412 (inactive) | -1.1e-05 (inactive) | 0.00681 (inactive) | 9.65% (inactive) | 21.2% (inactive)
CCOC(=O)C1CCCN(c2c(NCc3ccco3)c(=O)c2=O)C1 (stereo unspecified) | 614 | -7.3% (inactive) | -5.7% (inactive) | 99.7 | -52.6% (inactive) | 128 | -0.531 (inactive) | -1.5e-05 (inactive) | 0.00732 (inactive) | -5.89% (inactive) | 16.5% (inactive)
CCN(c1ccc2c(c1)OCO2)S(=O)(=O)c1cc(Br)cc2c1N(C(=O)C1CC1)CC2 | 341 | -14.4% (inactive) | 1.3% (inactive) | 99.8 | -9% (inactive) | 147 | -0.525 (inactive) | -0.000116 (inactive) | 0.00411 (inactive) | 11.9% (inactive) | 21.6% (inactive)
COc1cc(C(O)c2nc3ccccc3n2C)cc(OC)c1OC (stereo unspecified) | 384 | 25.8% (active) | 21.2% (inactive) | 81.3 | -13.7% (inactive) | 108 | -0.453 (inactive) | -2.3e-05 (inactive) | 0.00191 (inactive) | 2.58% (inactive) | 18.3% (inactive)
CCOc1cc(-c2nc(-c3ccc(C)nc3OCC)no2)cc(OCC)c1OCC | 612 | 0% (inactive) | 32.3% (inactive) | 79.5 | -56.3% (inactive) | 117 | -0.601 (inactive) | -1.4e-05 (inactive) | 0.00309 (inactive) | -10.9% (inactive) | -40.1% (inactive)
Cc1cccc(-n2ncc3c(NCc4cccnc4)ncnc32)c1 | 670 | -21.7% (inactive) | 9.2% (inactive) | 101 | -18.5% (inactive) | 119 | -0.555 (inactive) | -3.3e-05 (inactive) | 0.00696 (inactive) | -49.1% (inactive) | -205% (inactive)
CCOC(=O)C1=C(O)CCn2c1nc1ccccc12 | 376 | 2% (inactive) | 14.2% (inactive) | 56.5 | -214% (inactive) | 98.6 | -0.504 (inactive) | -0.000164 (inactive) | 0.005 (inactive) | 9.43% (inactive) | -0.0537% (inactive)
C=CCOC(=O)COc1ccc2c(C)c(C)c(=O)oc2c1C | 373 | -3.6% (inactive) | -9.6% (inactive) | 102 | -22.7% (inactive) | 105 | -0.608 (inactive) | -5.7e-06 (inactive) | 0.00552 (inactive) | -3.09% (inactive) | 3.78% (inactive)
CCn1c(CSc2nc(C)cc(C)n2)nnc1SCC(=O)Nc1ccccc1 | 579 | 1.9% (inactive) | -15.5% (inactive) | 101 | -38.7% (inactive) | 142 | -0.436 (inactive) | -3.8e-05 (inactive) | 0.00615 (inactive) | -15.1% (inactive) | -10.7% (inactive)
O=c1[nH]c(NCc2ccccc2)nc2c1CCCC2 | 580 | 4.4% (inactive) | -3.3% (inactive) | 112 | 46% (inactive) | 101 | -0.348 (inactive) | -3.1e-05 (inactive) | 0.00472 (inactive) | -1.14% (inactive) | -4.72% (inactive)
N#C/C(=C(/O)CN1CCOCC1)c1nc2ccccc2s1 | 794 | 2.1% (inactive) | -5.9% (inactive) | 104 | -126% (inactive) | 129 | -0.452 (inactive) | 4.4e-05 (inactive) | 0.00349 (inactive) | -15.8% (inactive) | -1.7% (inactive)
COCCCNC(=O)c1ccccc1NS(=O)(=O)c1ccc(C)cc1 | 369 | -0.9% (inactive) | -9% (inactive) | 122 | -66.6% (inactive) | 72.3 | -0.423 (inactive) | -1.5e-05 (inactive) | 0.00558 (inactive) | 11.8% (inactive) | 16.1% (inactive)
COCCSc1ccccc1C(=O)Nc1nncs1 | 659 | -27.6% (inactive) | -7.4% (inactive) | 99.6 | -60.7% (inactive) | 112 | -0.598 (inactive) | -2.1e-05 (inactive) | 0.00672 (inactive) | -7.19% (inactive) | 2.28% (inactive)
COCCCNC(=O)c1c(N)n(-c2cccc(S(N)(=O)=O)c2)c2nc3ccccc3nc12 | 245 | 7% (inactive) | -15.6% (inactive) | 98.9 | 1.4% (inactive) | 73.3 | -0.0132 (inactive) | 1.8e-09 (inactive) | 0.00575 (inactive) | 10.6% (inactive) | -0.988% (inactive)
